{"source": "PubChem BioAssay (NCI)", "note": "Compounds without any hit were thinned out: in the full panel of roughly 83,000, 20% have a hit.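 A percent growth of 40 corresponds to 60% growth inhibition; 0 means no net growth; -100 means all cells died. Active threshold: below 10.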 Active and inactive are the calls of the source.", "data": [{"system": "HL-60(TB) leukemia", "experiment": "NCI-60 one-dose screen, 48 h (100 = growth as untreated, 0 = no growth, -100 = all killed)", "conditions": "10 µM unless noted", "values": [{"compound": "Clc1ccc(-c2csc(Nc3cccc(Nc4csc(-c5ccc(Cl)cc5)n4)c3)n2)cc1", "growth": "96.1% (inactive)"}, {"compound": "N#Cc1c(NC(=O)c2cccc(C(F)(F)F)c2F)sc2c1CCC(=O)C2", "growth": "-17.4% (active)"}, {"compound": "O=S(=O)(NCCCNc1nccc(-c2[nH]c(-c3ccccc3)nc2-c2ccc(Cl)c(O)c2)n1)c1cccc2ccccc12", "growth": "9.79% (active)"}, {"compound": "COc1cc(-c2nn(C(C)(C)C)cc2-c2ccnc(NCCCNS(=O)(=O)c3ccccc3)n2)ccc1Cl", "growth": "103% (inactive)"}, {"compound": "Cc1cc2ncc(-c3cc4ccccc4c(N4CCN(C)CC4)n3)nc2cc1C", "growth": "-31.9% (active)"}, {"compound": "C#C[C@]1(O)CC[C@H]2[C@@H]3CC=C4c5sc(-c6ccc(F)cn6)nc5CC[C@]4(C)[C@H]3CC[C@@]21C", "growth": "8.65% (active)"}, {"compound": "O=C1Nc2ccccc2Oc2ccc(S(=O)(=O)CC3CO3)cc21", "note": "(stereo not drawn)", "growth": "0.252% (active)"}, {"compound": "Clc1ccc2oc3c(OCCCn4ccnc4)c4ccccc4nc3c2c1", "growth": "73.1% (inactive)"}]}]}
